According to PubChem BioAssay:
Active and inactive are the calls of the source.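 The calls were made as follows, unless noted: active = fluorescence slope higher than the sample average by over 3 SD (cut at about -0.22 in these data, passing the limit was not always enough); inactive = the rest.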

Assays:
[1] = inhibitors of TNFa-induced NFkB p65 translocation, primary screen, imaging, HUVEC, MLSMR starter and 10KST1 sets (AID 438;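 active = inhibition above 20% together with a positive visual image hit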;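 also: compound added about 3h40 before a 20 min TNFalpha stimulation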;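 as to inhibition: signal is the nuclear over cytoplasmic p65 intensity ratio per well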); conditions: HUVEC TNFa-induced p65 nuclear translocation; cell count: measured here: nuclei count (cytotoxicity indicator), at 2.08 µM; inhibition: at 2 µM, stronger effect = higher value, 0% TNFa-plus-vehicle, 100% no-TNFa wells
[2] = reduction of polyQ htt aggregates in cells – imaging, exon1htt(103Q)mCFP cells, high-content imaging, primary screen (AID 483;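 active = visual image review flags a hit and inhibition of aggregation exceeds 20%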;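 also: compound exposure lasted 3 days before fixation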;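 as to nuclei count: percent of the per-plate median nuclei count of sample wells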); conditions: exon1htt(103Q)mCFP cell line, aggregate imaging, at 2 µM; inhibition of aggregation: stronger effect = higher value; nuclei count: measured here: cell count, toxicity
[3] = endothelial E-selectin expression blockers – imaging, HUVEC, immunofluorescence, MLSMR starter and 10KST1 sets, primary screen (AID 487;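 active = visually confirmed hit in the image check and inhibition above 20%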;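 as to inhibition: signal is fraction of cell area covered by stained E-selectin grains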;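 as to nuclei count: 100% = median nuclei count of all wells on the same plate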); conditions: HUVEC TNFalpha-induced E-selectin immunofluorescence imaging, at 2 µM; inhibition: stronger effect = higher value; nuclei count: measured here: cell number, toxicity
[4] = molecular target: Voltage-gated potassium channel subunit beta-2 (Rattus norvegicus) (UniProt P62483); assay: inhibitors of rat Kvbeta2 reductase activity – biochemical, NADPH fluorescence, primary screen (AID 622); conditions: recombinant KvBeta, 4-cyanobenzaldehyde reduction, at 10 µM, stronger effect = higher value;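 also: slope of raw intensity against log time taken from 70 to 1610 s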
[5] = molecular target: Voltage-gated potassium channel subunit beta-2 (Rattus norvegicus) (UniProt P62483); assay: enhancers of rat Kvbeta2 NADPH turnover – biochemical, NADPH fluorescence, primary screen (AID 623;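 active = NADPH fluorescence slope more negative than the mean of all samples by about 3 SD, 99.7% confidence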;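 also: fluorescence intensity change per second fitted from 20 to 320 s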); conditions: Recombinant KvBeta, NADPH fluorescence decrease slope, 10 min; at 10 µM; stronger effect = lower value
[6] = molecular target: Alpha-2C adrenergic receptor (Homo sapiens) (UniProt P18825); assay: compounds altering alpha2C-coupled GIRK flux – cell-based, HEK293 alpha2C/GIRK1/2, thallium flux, primary screen (AID 624;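 active = fluorescence slope after compound addition differing from the mean of all screened samples at 99.7% confidence, in either direction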;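 also: slope of fluorescence ratio to pre-addition baseline per second over 15 to 24 s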); conditions: thallium flux BTC fluorescence, at 10 µM, actives lie on both sides
[7] = blockers of RIG-like receptor reporter activation – cell-based, Sendai virus stimulus, luciferase, 10K MLSCN set, TLR/RLR signaling modifier project, primary screen (AID 602276;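 active = inhibition at or above 50% at 10 µM; inactive = inhibition below 50%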;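 also: firefly luciferase from ISG56 promoter only with Renilla not read in this screen; 0% = Sendai virus plus DMSO and 100% = medium plus DMSO without virus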); conditions: HEK293 RL24 IRF3 luciferase reporter, at 10 µM, stronger effect = higher value
[8] = TLR3 IRF3 reporter activation blockers – cell-based, poly I:C stimulus, luciferase, 10K MLSCN set, primary screen (AID 602277;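 active = inhibition of the reporter signal at or above 50%; inactive = inhibition below 50%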); conditions: HEK293-TLR3 RL24 IRF3 luciferase reporter, at 10 µM, stronger effect = higher value

Voltage-gated potassium channel subunit beta-2 (Rattus norvegicus), sequence (P62483 whole entry, looked up): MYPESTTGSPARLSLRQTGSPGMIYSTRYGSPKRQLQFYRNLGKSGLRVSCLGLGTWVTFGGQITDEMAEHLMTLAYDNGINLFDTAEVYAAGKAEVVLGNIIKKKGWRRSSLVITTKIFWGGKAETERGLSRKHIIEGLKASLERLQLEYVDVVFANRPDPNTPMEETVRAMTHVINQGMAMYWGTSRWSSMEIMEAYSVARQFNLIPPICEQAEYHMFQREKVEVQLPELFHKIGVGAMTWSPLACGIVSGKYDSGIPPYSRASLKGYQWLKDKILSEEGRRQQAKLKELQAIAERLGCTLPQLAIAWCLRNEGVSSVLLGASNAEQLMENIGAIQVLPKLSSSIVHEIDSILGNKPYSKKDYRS
Alpha-2C adrenergic receptor (Homo sapiens), sequence (P18825 whole entry, looked up): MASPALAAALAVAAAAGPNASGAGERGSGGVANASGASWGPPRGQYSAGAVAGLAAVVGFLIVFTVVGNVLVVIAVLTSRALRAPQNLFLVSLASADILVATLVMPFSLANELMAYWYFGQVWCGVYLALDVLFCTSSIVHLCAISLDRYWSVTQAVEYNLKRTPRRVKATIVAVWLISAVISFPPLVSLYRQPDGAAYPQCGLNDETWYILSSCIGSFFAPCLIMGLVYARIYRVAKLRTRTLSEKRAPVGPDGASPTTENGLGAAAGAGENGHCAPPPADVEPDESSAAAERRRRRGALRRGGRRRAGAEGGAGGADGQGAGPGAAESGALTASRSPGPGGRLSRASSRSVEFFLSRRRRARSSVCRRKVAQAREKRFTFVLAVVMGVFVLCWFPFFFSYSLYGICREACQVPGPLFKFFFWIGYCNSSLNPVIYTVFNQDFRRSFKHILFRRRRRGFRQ

SMILES | cell count [1] | inhibition [1] | inhibition of aggregation [2] | nuclei count [2] | inhibition [3] | nuclei count [3] | fluorescence slope [4] | NADPH fluorescence slope [5] | slope [6] | inhibition [7] | inhibition [8]
CCOc1ccc(N2CC(C(=O)Nc3cccc(C)c3C)CC2=O)cc1 (stereo unspecified) | 694 | 0.6% (inactive) | 12.5% (inactive) | 85.4% | -61.5% (inactive) | 114% | -0.608 (inactive) | -1.8e-05 (inactive) | 0.00361 (inactive) | 8.36% (inactive) | 8.88% (inactive)
Cc1nc2c(-c3ccc(F)cc3)c(C)nn2c(C)c1CCC(=O)NC(C)CCc1ccco1 (stereo unspecified) | 791 | 0.6% (inactive) | -37.7% (inactive) | 99.5% | -23.2% (inactive) | 110% | -0.568 (inactive) | -3.3e-05 (inactive) | 0.00479 (inactive) | 4.5% (inactive) | 26.9% (inactive)
CC(C)Cn1c(N)c(C(=O)NCc2cccs2)c2nc3ccccc3nc21 | 250 | -2.4% (inactive) | -3.1% (inactive) | 68.4% | -1.8% (inactive) | 97.2% | -0.474 (inactive) | 7.5e-06 (inactive) | 0.00389 (inactive) | 14.5% (inactive) | -0.686% (inactive)
O=S(=O)(NCC(c1cccnc1)N1CCN(c2ccccc2)CC1)c1cc(F)ccc1F (stereo unspecified) | 524 | -6.2% (inactive) | 9% (inactive) | 51.3% | -75.8% (inactive) | 115% | -0.508 (inactive) | 5.2e-05 (inactive) | 0.00657 (inactive) | 21.7% (inactive) | 20.8% (inactive)
CC1CCC(NC(=O)Cn2ncc3ccccc32)CC1 (stereo unspecified) | 728 | -3.7% (inactive) | -13.1% (inactive) | 118% | -59.2% (inactive) | 106% | -0.577 (inactive) | -4.8e-05 (inactive) | 0.00746 (inactive) | -43.1% (inactive) | -111% (inactive)
N#CCCN(C(=O)Nc1ccc(Cl)cc1)c1ccccc1 | 355 | -2.1% (inactive) | -8.5% (inactive) | 98.6% | -15.7% (inactive) | 99.7% | -0.632 (inactive) | 2.2e-05 (inactive) | 0.00361 (inactive) | -5.26% (inactive) | -52.7% (inactive)
CCOC(=O)N1CCC(N2CC34C=CC(O3)C(C(=O)O)C4C2=O)CC1 (stereo unspecified) | 811 | 4.4% (inactive) | 14.5% (inactive) | 106% | -9.6% (inactive) | 114% | -0.552 (inactive) | 2.3e-05 (inactive) | 0.00719 (inactive) | 4.63% (inactive) | 12.4% (inactive)
Cc1ccc(/C=c2\sc3nc(-c4ccccc4Br)nn3c2=O)o1 | 277 | -5% (inactive) | 39.3% (active) | 92.3% | -9.5% (inactive) | 94.1% | -0.577 (inactive) | -5.1e-05 (inactive) | 0.00296 (inactive) | 12.3% (inactive) | 18.9% (inactive)
S=c1[nH]ncn1-c1ccccn1 | 681 | -11% (inactive) | -25.8% (inactive) | 114% | -40.7% (inactive) | 109% | -0.41 (inactive) | -3.7e-05 (inactive) | 0.00408 (inactive) | 1.29% (inactive) | 8.61% (inactive)
Cc1cc(=O)n(-c2ccc3ccccc3n2)[nH]1 | 383 | -0.7% (inactive) | -7.3% (inactive) | 89.7% | -37.6% (inactive) | 107% | -0.436 (inactive) | -5.1e-05 (inactive) | 0.00622 (inactive) | 17.4% (inactive) | 9.22% (inactive)
CN(C)C(=O)N1CCN(C(=O)c2ccco2)CC1 | 827 | -15.9% (inactive) | 17.6% (inactive) | 99.6% | -69.2% (inactive) | 114% | -0.601 (inactive) | 5.7e-06 (inactive) | 0.00702 (inactive) | -4.34% (inactive) | 19.5% (inactive)
CCCC1c2ccc(C)n2CCN1C(=O)Nc1ccccc1Cl (stereo unspecified) | 243 | 2.3% (inactive) | -6.4% (inactive) | 100% | -1% (inactive) | 94.7% | -0.564 (inactive) | 2.7e-05 (inactive) | 0.0054 (inactive) | -53.4% (inactive) | -190% (inactive)
CC(C)Cn1c(N)c(C(=O)COC(=O)c2cc(-c3ccco3)nc3ccccc23)c(=O)n(C)c1=O | 381 | -2.2% (inactive) | -4.3% (inactive) | 100% | -133% (inactive) | 110% | -0.482 (inactive) | -1.1e-05 (inactive) | 0.00566 (inactive) | 15.4% (inactive) | -3.29% (inactive)
O=C(NCC1CCCO1)C1CCN(S(=O)(=O)c2cccc3cccnc23)CC1 (stereo unspecified) | 651 | -5% (inactive) | 6.8% (inactive) | 104% | -63.2% (inactive) | 114% | -0.516 (inactive) | 1.4e-05 (inactive) | 0.00614 (inactive) | 10.7% (inactive) | 25.3% (inactive)
COc1ccccc1CC1(C)NC(=O)N(CC(=O)Nc2cc(C)on2)C1=O (stereo unspecified) | 471 | -14.8% (inactive) | 14.1% (inactive) | 88.8% | -28.8% (inactive) | 158% | -0.598 (inactive) | -2.5e-05 (inactive) | 0.006 (inactive) | 9.53% (inactive) | 16.4% (inactive)
CC(C)CCNC(=O)C(c1cccs1)N(CC1CCCO1)C(=O)Cn1nnc2ccccc21 (stereo unspecified) | 642 | 8.8% (inactive) | 3.2% (inactive) | 85.4% | -132% (inactive) | 97.1% | -0.451 (inactive) | -5.1e-05 (inactive) | 0.00299 (inactive) | 10.3% (inactive) | 35.6% (inactive)
CC(CN(C)Cc1ccccc1)OC(=O)c1ccc2c(c1)OCCO2 (stereo unspecified) | 596 | 0% (inactive) | -0.4% (inactive) | 126% | -40.2% (inactive) | 109% | -0.48 (inactive) | -5.1e-05 (inactive) | 0.00539 (inactive) | 8.96% (inactive) | 8.88% (inactive)
CCc1cccc(NC(=O)C2CCCN(S(=O)(=O)c3c(C)[nH]c(=O)[nH]c3=O)C2)c1 (stereo unspecified) | 325 | -10.3% (inactive) | 0.8% (inactive) | 106% | -57.4% (inactive) | 104% | -0.405 (inactive) | -3.6e-05 (inactive) | 0.0033 (inactive) | 9.85% (inactive) | 23.9% (inactive)
O=S(=O)(c1ccc2ccccc2c1)N1CCCCC1 | 424 | 2.6% (inactive) | 7% (inactive) | 104% | 20.8% (inactive) | 104% | -0.413 (inactive) | -2.4e-06 (inactive) | 0.00701 (inactive) | 13.9% (inactive) | 33.1% (inactive)
Clc1ss/c(=N\c2ccccn2)c1Cl | 623 | -6.5% (inactive) | -1.1% (inactive) | 112% | -39.9% (inactive) | 124% | -0.483 (inactive) | -0.000216 (inactive) | 0.0043 (inactive) | -8.89% (inactive) | -24% (inactive)
C/C(=N\O)C(C)/[N+]([O-])=C/c1nc(C)c(C)n1O (stereo unspecified) | 611 | 0.2% (inactive) | 12% (inactive) | 106% | 5.3% (inactive) | 98.3% | -0.492 (inactive) | -7.2e-05 (inactive) | 0.00463 (inactive) | 15.5% (inactive) | 20.8% (inactive)
COc1ccc(C2c3c(oc4ccccc4c3=O)C(=O)N2Cc2ccncc2)cc1OC (stereo unspecified) | 665 | -2.6% (inactive) | -6.6% (inactive) | 108% | -9.9% (inactive) | 115% | -0.315 (inactive) | -4.9e-05 (inactive) | 0.00493 (inactive) | 14.3% (inactive) | 18.9% (inactive)
CCOC(=O)c1cccc(NC(=O)c2ccco2)c1 | 690 | 2.9% (inactive) | -3.3% (inactive) | 100% | 38.8% (inactive) | 97% | -0.387 (inactive) | -6e-05 (inactive) | 0.00541 (inactive) | -16.7% (inactive) | -83.6% (inactive)
O=C(OCC#CCSc1nc2ccccc2s1)c1ccco1 | 639 | -19.8% (inactive) | -8.9% (inactive) | 116% | -28.5% (inactive) | 100% | -0.471 (inactive) | 2.6e-05 (inactive) | 0.00607 (inactive) | -14.4% (inactive) | -21.9% (inactive)
O=c1oc2ccccc2c2nccnc12 | 410 | 2.1% (inactive) | 2.2% (inactive) | 104% | -5.2% (inactive) | 107% | -0.456 (inactive) | -3.3e-05 (inactive) | 0.00253 (inactive) | 5.7% (inactive) | 27.5% (inactive)
CCCCN(CC)CCCNC(=O)CS(=O)(=O)Cc1nc(-c2cccc(OC)c2)oc1C | 670 | -15.1% (inactive) | -1% (inactive) | 100% | -24.9% (inactive) | 99.7% | -0.354 (inactive) | 4e-05 (inactive) | 0.00399 (inactive) | 2.85% (inactive) | 17.9% (inactive)
